# Records with an inconclusive call do not appear. Active and inactive are the calls of the source. The calls were made as follows: active = hit-call score of the fitted dose curve at least 0.9, where 1 is the maximum; inconclusive = response in the unintended direction; inactive = score below 0.9.
# Molecular target: Tyrosine-protein kinase ABL1 (Homo sapiens) (UniProt P00519)
# Test: NVS_ENZ_hAbl: NovaScreen (NVS) Enzymatic Assay for human ABL proto-oncogene 1, non-receptor tyrosine kinase
# Experimental: NVS_ENZ_hAbl is a biochemical, single-readout assay that uses extracted gene-proteins in a cell-free assay. Measurements were taken 1 hour after chemical dosing in a 96-well plate.NVS_ENZ_hAbl is one of one assay component(s) measured or calculated from the NVS_ENZ_hAbl assay. It is designed to make measurements of enzyme activity, a form of enzyme reporter, as detected with fluorescence intensity signals by Fluorescence and electrophoretic mobility shift technology.Data from the assay component NVS_ENZ_hAbl was analyzed into 1 assay endpoint. This assay endpoint, NVS_ENZ_hAbl, was analyzed in the positive analysis fitting direction relative to DMSO as the negative control and baseline of activity. Using a type of enzyme reporter, loss-of-signal activity can be used to understand changes in the enzymatic activity as they relate to the gene ABL1. Furthermore, this assay endpoint can be referred to as a primary readout, because this assay has produced multiple assay endpoints where this one serves a enzymatic activity function. To generalize the intended target to other relatable targets, this assay endpoint is annotated to the kinase intended target family, where the subfamily is non-receptor tyrosine kinase.
# Binding assays used specific radioligands (tritiated, iodinated) with non-radioactive competitive displacement ligands in agonist or antagonist protocols (as indicated) and various reference compounds and inhibitors to titrate specific binding to receptors and transporters. Most enzyme assays (CYPs, kinases, phosphatases, proteases, HDACs) used recombinant protein and specific substrates (fluorescence mostly, some colorimetric and radioactive) and inhibitors, followed by a biochemical separation of substrate and product. All assays for the biochemical HTS were initially run in duplicate at a single concentration (10 uM for CYP450 assays and 25 uM for all others). Assay-chemical combinations meeting a pre-defined threshold (e.g., 30% inhibition and other criteria defined below) were then run in singleton concentration-response format with maximum concentration of 20 uM for CYPs and 50 uM for all others. Each assay was run with positive and negative controls, and concurrent controls on every plate. The follow-up (secondary) screen tested active chemical-pairs in concentration series, as well as a few additional assays not tested in the primary screen, some selected negative inactives, and several cases re-run in the concentration series for confirmatory purposes.
# Tyrosine-protein kinase ABL1 (Homo sapiens), sequence (P00519 whole entry, looked up): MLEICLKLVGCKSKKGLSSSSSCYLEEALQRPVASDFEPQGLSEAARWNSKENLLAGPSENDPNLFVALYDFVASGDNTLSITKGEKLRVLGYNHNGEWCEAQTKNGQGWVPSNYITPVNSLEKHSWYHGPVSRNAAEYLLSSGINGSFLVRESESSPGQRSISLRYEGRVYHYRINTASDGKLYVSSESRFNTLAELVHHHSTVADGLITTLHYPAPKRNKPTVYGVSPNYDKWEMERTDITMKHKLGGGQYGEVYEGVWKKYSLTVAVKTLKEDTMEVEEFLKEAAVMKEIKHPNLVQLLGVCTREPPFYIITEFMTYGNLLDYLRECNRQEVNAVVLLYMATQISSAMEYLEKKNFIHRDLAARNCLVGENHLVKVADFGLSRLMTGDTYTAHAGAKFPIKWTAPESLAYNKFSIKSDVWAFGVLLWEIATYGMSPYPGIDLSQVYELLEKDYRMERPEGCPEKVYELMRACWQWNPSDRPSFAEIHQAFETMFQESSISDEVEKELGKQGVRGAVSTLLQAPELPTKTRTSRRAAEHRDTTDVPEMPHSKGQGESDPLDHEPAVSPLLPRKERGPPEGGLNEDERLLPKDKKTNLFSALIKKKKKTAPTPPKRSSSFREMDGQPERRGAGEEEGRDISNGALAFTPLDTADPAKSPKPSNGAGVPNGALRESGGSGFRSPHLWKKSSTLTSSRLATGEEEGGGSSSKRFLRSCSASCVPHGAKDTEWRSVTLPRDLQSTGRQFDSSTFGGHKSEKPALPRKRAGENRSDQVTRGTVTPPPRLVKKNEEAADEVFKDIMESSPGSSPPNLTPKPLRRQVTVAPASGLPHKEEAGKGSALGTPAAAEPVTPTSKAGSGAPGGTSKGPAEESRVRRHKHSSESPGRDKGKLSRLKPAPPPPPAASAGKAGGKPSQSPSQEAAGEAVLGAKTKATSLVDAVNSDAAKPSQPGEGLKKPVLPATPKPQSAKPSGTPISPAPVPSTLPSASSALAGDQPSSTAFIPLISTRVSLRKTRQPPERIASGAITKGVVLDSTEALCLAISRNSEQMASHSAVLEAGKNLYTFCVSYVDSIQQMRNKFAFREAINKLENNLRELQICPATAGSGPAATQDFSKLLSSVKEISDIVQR
row,Structure (SMILES),outcome
1,O=S(=O)(O)C(F)(F)C(F)(F)C(F)(F)C(F)(F)C(F)(F)C(F)(F)C(F)(F)C(F)(F)F,inactive
2,O=C(Nc1ccccc1)Nc1ccnc(Cl)c1,inactive
3,CCCC(=NOCC)C1=C(O)CC(CC(C)SCC)CC1=O (stereo not drawn),inactive
4,O=C(Nc1ccccc1)Nc1cnns1,inactive
5,CCCCNC(=O)n1c(NC(=O)OC)nc2ccccc21,inactive
6,CCNc1nc(Cl)nc(NCC)n1,inactive
7,O=C(O)C(F)(F)C(F)(F)C(F)(F)C(F)(F)C(F)(F)C(F)(F)C(F)(F)F,inactive
8,N#Cc1c(Cl)c(Cl)c(Cl)c(C#N)c1Cl,inactive
